RORg inh: inhibitors of mouse ROR gamma transcriptional activity; hit rate 5.4% among 310,000; AID 2551; Drosophila S2 Gal4-RORgamma UAS-luciferase reporter, 20 h; P51450; Potency, µM (titrated, usually from 53.6 µM), for inactives: top-dose activity change, negative = inhibition, actives largely listed as inhibitors; further: nearly all actives have a fitted effect of over 60% in size
Target sequence (P51450 whole entry, looked up, the tested form may be a part): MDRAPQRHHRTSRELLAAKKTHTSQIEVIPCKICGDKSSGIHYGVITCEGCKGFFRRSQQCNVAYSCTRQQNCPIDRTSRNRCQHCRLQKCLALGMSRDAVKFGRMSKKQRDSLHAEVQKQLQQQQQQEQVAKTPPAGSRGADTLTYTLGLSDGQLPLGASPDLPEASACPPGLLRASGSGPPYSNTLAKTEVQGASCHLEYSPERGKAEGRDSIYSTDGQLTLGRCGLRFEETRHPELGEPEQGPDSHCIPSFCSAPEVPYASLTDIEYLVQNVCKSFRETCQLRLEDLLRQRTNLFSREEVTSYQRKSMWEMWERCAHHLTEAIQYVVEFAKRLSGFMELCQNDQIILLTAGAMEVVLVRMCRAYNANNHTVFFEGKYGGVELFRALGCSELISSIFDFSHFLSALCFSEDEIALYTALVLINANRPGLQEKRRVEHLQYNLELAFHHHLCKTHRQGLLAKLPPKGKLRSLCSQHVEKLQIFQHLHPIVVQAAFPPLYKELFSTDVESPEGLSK
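In this cell-based reporter format, copper sulfate (700 uM final) drives Gal4–ROR gamma fusion expression from a metallothionein promoter in Drosophila Schneider cells; compounds preincubated 1 hr, reporter read after 20 hr at ambient temperature.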
KinaseGlo FLuc: counter-screen: inhibitors of Kinase-Glo firefly luciferase; AID 1379; Q27757; hit rate 0.28% among 200,000; Potency, µM (highest dose often 38.3 µM), without a hit: at the top dose activity change, negative = inhibition, actives largely listed as inhibitors; Kinase-Glo luciferase, ATP luminescence, 8 min; further: nearly all actives have a fitted effect of over 60% in size
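Luminescence was the read-out, taken after 8-minute incubation at ambient temperature. Luciferase turned over luciferin with 10 uM ATP in imidazole pH 7.2 buffer containing KCl, MgCl2, Tween 20 and BSA.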
VP16 counter: inhibits Gal4-VP16 luciferase reporter, ROR gamma counter-screen | Drosophila S2 Gal4-VP16 UAS-luciferase, luminescence, 20 h | Potency, µM (doses to about 53.6 µM), without a hit: top-dose activity, negative = inhibition, most hits filed as inhibitors | hit rate 3.5% among 310,000 | AID 2546;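 further: Gal4-VP16 expression switched on by copper sulfate through the metallothionein promoter; nearly all actives have a fitted effect of over 50% in size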
* = called active by the depositor; u = inconclusive; x = no result given; [ ] = remark or other dose. A selection: hits, their analogues and other compounds. The true share with any hit is near 6.2%. The call rests on the fitted dose curve; in most records, active means well fitted curve in the direction sought with a large enough effect; inconclusive means small, poorly fitted or top-dose-only effect, or another doubt; inactive means no such curve, though single readings can be large; an effect the other way counts as inactive or inconclusive. On the % scale 0 is the no-effect control and ±100 the full control effect; potency means the concentration at half of the fitted maximal effect.

SMILES	RORg inh	KinaseGlo FLuc	VP16 counter
CCN(CC(=O)N(CC(C)C)c1c(N)n(CC(C)C)c(=O)[nH]c1=O)Cc1nc2ccccc2c(=O)[nH]1	4µM*	x	u
COc1ccc(NC(=O)c2ccc3nc[nH]c3c2)cc1	-2%	x	-22%
COc1ccccc1OCc1ccc(C(=O)NCc2cccnc2)o1	14%	1%	2%
COc1ccc(S(=O)(=O)Cc2ccc(C(=O)NCCCN(C)c3ccccc3)o2)cc1	u	-4%	0%
CCOC(=O)/C(C#N)=C/Nc1ccsc1C(C)=O	6%	x	-17%
COc1ccccc1CNC(=O)CCNS(=O)(=O)c1cc(Br)cnc1N	-10%	x	-11%
COc1ccc(-n2c(=S)[nH]c3cc(C(=O)NCc4ccco4)ccc3c2=O)c(OC)c1	u	3%	-10%
CCn1c(=S)[nH]c2c(c1=O)C(C)(C)Cc1ccccc1-2	1µM*	-3%	3.5µM*
O=C(O)COCC(=O)N1CCc2c([nH]c3ccccc23)C1C(F)(F)F (stereo not given)	-4%	x	-1%
CN(C(=S)NC(=O)C1(C)CC1(Cl)Cl)c1ccccc1 (stereo not given)	u	-4%	u
Cc1cccc(NCc2ccccc2O)n1	25%	0%	-5%
CC1CCC(NC(=O)N(CCCl)N=O)CC1 (stereo not given)	12%	-4%	7%
O=C1C2C3C=CC(C3)C2C(=O)N1c1ccc(N2CCN(c3ccccn3)CC2)c([N+](=O)[O-])c1 (stereo not given)	u	1%	4µM*
O=C(O)c1ccccc1-c1ccccc1C(=O)Nc1ccc(F)cc1	11%	x	4%
COc1ccc(CN2C(=O)c3cccnc3C2=O)cc1S(=O)(=O)NC1CCCCC1C (stereo not given)	-13%	x	3%
CC(C)(C)c1ccc(C2=CSC3=NCCN23)cc1	10µM*	x	-17%
Cn1cccc1/C=C1\CC(C(C)(C)C)C/C(=C\c2cccn2C)C1=O (stereo not given)	u	13%	5µM*
C=CCn1c(=S)[nH]c2ccc(Br)cc2c1=O	2.8µM*	3%	3.2µM*
CCCCn1nnc(NC(=O)c2ccco2)n1	-22%	-2%	-1%[0.365 µM]
COc1cc2c(C(=O)N3CCOCC3)c(CSc3ccccc3)n(C)c2cc1Br	u	-7%	11%[10 µM]
Cc1ccc2[nH]c(=O)c(CN(Cc3ccco3)C(=O)CN3CCCC(C)C3)cc2c1 (stereo not given)	-10%	2%	-2%
CCN(CC)c1nc2cc(C)ccc2cc1/C=C(\C#N)C(N)=O	-16%	3%	-13%
Cc1cc(C)c(NC(=S)N(CCN(C)C)C(C)c2cccnc2)c(C)c1 (stereo not given)	-43%	0%	-2%[10 µM]
COc1ccc(C2=Nn3c(nnc3-c3ccccc3C)SC2)cc1	19%	x	3%
S=c1[nH]cnc2sc(-c3ccccc3)cc12	1.4µM*	-3%	4.5µM*
SMILES	RORg inh	KinaseGlo FLuc	VP16 counter
O=C(/C=C/c1ccco1)NC(=S)Nc1ccc(C(=O)O)cc1	-13%	x	6%
N#CC(C#N)=C1C=CC=CN1/C(=C\c1ccccc1Cl)C(=O)c1ccccc1	6.3µM*	3%	3.2µM*
CCOc1ccc(NC(=S)Nc2ccccc2C2CC2)cc1	2.8µM*	2%	11µM*
COc1ccc(OC)c(/C=C2\S/C(=N/NC(=O)c3ccc4ccccc4c3)NC2=O)c1	1.4µM*	0%	u
Cc1oc(C)c2c(=O)ccc3c(c12)OC(N)=C(C#N)C3c1ccccc1 (stereo not given)	2%	3%	u
O=C(N/N=C1\CCc2ccccc21)c1ccncc1	-24%	-5%	-7%
Cc1cc(C(=O)NCC(=O)OCC(=O)NCCc2ccccc2)ccc1[N+](=O)[O-]	3%	4%	6%
COc1cccc(Cn2c(=O)c(-c3ccccc3)nc3cncnc32)c1	-8%	x	7%
S=C(Nc1cccc2ccccc12)NN1CCOCC1	11µM*	-3%	u
CC(=O)c1ccc(NC(=O)c2ccc(S(=O)(=O)c3ccccc3)cc2)cc1	32%	1%	7%
CCOCC(=O)Nc1cc(C(F)(F)F)ccc1Oc1cccc(Br)c1	25%	-1%	13%
Cc1cccc(CN2CCC(C(=O)Nc3cccc(-c4cscn4)c3)CC2)n1	-9%	x	-16%
Cc1cccc(NC(=O)C(=O)NCc2ccccn2)c1	-12%	-4%	2%
COc1ccc(OC(=O)C(C)N2C(=O)c3ccccc3C2=O)cc1 (stereo not given)	-18%[1.91 µM]	x	-5%
NCCCCCCCCCCN	x	-3%	x
Cc1ncoc1C(=O)Nc1ncc([N+](=O)[O-])s1	u	11µM*	u
O=C1CS/C(=N/N=C2C3CC4CC(C3)CC2C4)N1	4.5µM*	x	3.2µM*
C/C(CCC12CC3CC(CC(C3)C1)C2)=N\NC(N)=S	1.3µM*	2%	4.5µM*
O=C(NC(=S)N1CCN(c2c(Cl)cccc2[N+](=O)[O-])CC1)c1cccs1	0.28µM*	1%	0.16µM*
Cc1cc(C)c(Nc2ncnc(N)n2)c(C)c1	-25%	x	-7%
O=S(=O)(CCN1CCCCC1)Oc1ccc(Cl)cc1Cl	2%	x	5%
CCOc1ccc(C(NC(=O)c2ccco2)c2ccc(OC)c(OC)c2)cc1 (stereo not given)	3%	-4%	5%
Nn1c(SCC(=O)N2CCOCC2)nnc1C1CC1	12%	-1%	7%
COc1ccc(SN=C2C(C)=CC(=O)C=C2C)cc1	7%	-2%	2%
CCC(C)c1ccc(NC(=O)c2ccco2)cc1 (stereo not given)	20µM*	x	7.9µM*
SMILES	RORg inh	KinaseGlo FLuc	VP16 counter
O=C(NCc1ccc(F)cc1)C(Cc1ccccc1)n1cccc1 (stereo not given)	33%	x	3%
COc1ccccc1NC(=O)CSc1n[nH]c(-c2ccccn2)n1	6.3µM*	x	5µM*
O=[N+]([O-])c1cccc(-c2ccc(/C=N/Nc3nc(N4CCCCC4)nc(N4CCCCC4)n3)o2)c1	10µM*	-1%	-6%
O=C1NC[C@H](c2ccccc2)N(CCc2cccc3ccccc23)C1=O	-1%	x	-2%
COC(=O)C1=C(C(=O)OC)[C@@H]2N(C)c3ccccc3[C@@]23C[C@@H](C(=O)OC)N(S(=O)(=O)c2ccc(OC)cc2)C3=N1	x	-8%[7.66 µM]	x
CC(NC(=O)C(=O)NCCN1CCN(C(=O)c2ccccc2Br)CC1)c1ccccc1 (stereo not given)	7%	x	-5%
CN1CCCC2(CCN(C(=O)c3cnccn3)CC2)C1	-2%	0%	-10%
CC1(C)N=C(c2ccccc2)C(=O)N1	-2%	2%	0%

Compound activity as filed in PubChem.
